In all, about 320,000 compounds went through this assay and about 9,100 (2.8%) were called active. Entries that show only a call come without a potency. Another 3% or so got no clear call; they are omitted. The full list was thinned out, with actives kept by preference. Unmarked numbers belong to inactive results. Calls follow the shape of the dose curve; as a rule, active = well fitted activation curve with a large enough effect; inconclusive = small, poorly fitted or top-dose-only effect; inactive = no such curve, though single readings can be large or run the other way.
Potency is read from the fitted curve at half-maximal effect.

The test can be described thus: qHTS Assay for Rab9 Promoter Activators. Also: nearly all actives have a fitted effect of over 60% in size. To be noted: Huh7 Rab9 promoter-luciferase reporter, luminescence, 24 h; series mostly up to 9.22 µM. The method in brief:
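Cell-based reporter: Huh7 stable for Rab9 promoter-driven luciferase, plated in reduced-serum medium with 10% FBS at 1500 cells/well, compound-treated 24 h at 37 °C, luminescence read after 10 min reagent.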
Background: Quantitative high-throughput screening tests each substance at several concentrations.
Regarding `Nc1nc(COC(=O)CCC(=O)c2ccc(Cl)cc2)nc(Nc2ccccc2)n1`, the Potency entry is “inactive”.
As for `O=C(COC(=O)c1cc(=O)[nH]c2ccccc12)NCc1cccc(Cl)c1`, the Potency result is “inactive”.
The same measure, in the same setting: in the case of `COc1ccc(S(=O)(=O)N2CCC(C(=O)OCC(=O)c3ccccc3)CC2)cc1[N+](=O)[O-]` it was “inactive”; in that of `Cc1ccc(CN2CC(C(=O)N3CCN(S(=O)(=O)c4ccccc4)CC3)CC2=O)cc1` (centres undefined), “inactive”; in that of `COc1cccc(-c2nnc(N(C)C(=O)c3ccno3)s2)c1`, “inactive”.
As for `N=c1c2c(-c3ccccc3)c(-c3ccccc3)n(Cc3ccccc3)c2ncn1CCCO`, the Potency result was “inactive”.
As to `CCC(=O)c1c[nH]c(C(=O)NCC2CCCO2)c1` (centres undefined), the Potency entry was “inactive”.
`CC(C)(C)OC(=O)Nc1ccc([C@@H](NC(=O)OC(C)(C)C)C(=O)OC(C)(C)C)cc1`: the Potency result was “inactive”.
As to `O=C(COC(=O)CNC(=O)C1CCCCC1)NCc1ccccc1`, the Potency entry was “inactive”.
Turning to `CC(C#N)(NC(=O)CN1CCN(S(=O)(=O)c2cc(C(F)(F)F)ccc2Cl)CC1)C1CC1` (centres undefined), the Potency entry was “inactive”.
For `CCCCNC(=O)Cn1nc(C)c(S(=O)(=O)N2CCOCC2)c1C`, the Potency entry was “inactive”.
On the same count and under the same terms, in the case of `Cc1noc(C)c1COc1ccc(C(=O)NCCOc2ccccc2)cc1` it was “inactive”.
Turning to `CCc1ccc(C(=O)N2CCN(S(=O)(=O)c3sc(C(=O)O)c(C)c3C(=O)O)CC2)cc1`, the Potency entry is “inactive”.
As to `Cn1c(COc2ccc(Cl)cc2)nc2ccccc2c1=O`, the Potency entry is “inactive”.
`CC(=O)c1ccc(N2CCN(CC(O)c3ccccc3)CC2)cc1` (centres undefined): the Potency entry is “inactive”.
Regarding `N/C(=N\OC(=O)c1ccc2c(c1)OCO2)c1ccc(Br)cc1`, the Potency is 3980 nM (active).
Same read-out and setting: the entry for `CCOc1cc(CNCCN(C)C)c(Cl)cc1OCC(=O)NCCc1ccccc1` is “inactive”.
As to `O=C(COC(=O)Cc1ccc(Br)cc1)Nc1ccc(N2CCOCC2)cc1`, the Potency entry was “inactive”.
For the compound `O=C(c1cc(-c2ccc(F)cc2)on1)N1CCN(c2ccc(F)cc2)CC1`, the Potency entry is “inactive”.
Regarding `O=C(Oc1cccc(NC2=NS(=O)(=O)c3ccccc32)c1)c1ccncc1`, the Potency entry is “inactive”.
Same read-out and setting: the figure for `O=C(CNC(=O)c1ccc(F)cc1)c1ccccc1` is 794 nM (active); for `CCCn1c(N)c(N(CCOC)C(=O)C2CCCC2)c(=O)[nH]c1=O` it is “inactive”.
Turning to `O=C(Nc1nnc(CCN2CCCCC2)s1)c1cccc(Cl)c1`, the Potency entry was “inactive”.
`COCCN(Cc1ccccc1)C(=O)Cc1ccc(S(=O)(=O)N2CCOCC2)s1`: the Potency entry is “inactive”.
With `COc1ccc(Cc2nc3ccc(C(=O)NCC4CCOCC4)cc3o2)cc1OC`, the Potency entry is “inactive”.
In the case of `O=C(NC(=S)Nc1ccc(Cl)cc1Cl)C1CC1`, the Potency was 2820 nM (active).
`COc1ccccc1-c1cc(C(=O)N2CCCCC2)no1`: the Potency was 3550 nM (active).
Consider `C=CCNc1nc(Nc2ccc(Cl)cc2)nc(OC)n1`, for which the Potency result was “inactive”.
Take `CCn1nc(C(=O)NNC(=O)C2CSC3(C)CCC(=O)N23)c2ccccc2c1=O` (centres undefined): the Potency entry is “inactive”.
Regarding `CC(Oc1ccc(F)cc1F)C(=O)/C=C/N(C)C` (centres undefined), the Potency entry is “inactive”.
As to `O=S(=O)(NC1CCN(S(=O)(=O)c2ccc3c(c2)OCCO3)CC1)c1c(F)cccc1F`, the Potency result is “inactive”.
In the case of `O=S(=O)(c1ccc(SCc2ccccc2)nc1)N1CCCCCC1`, the Potency entry is “inactive”.
Take `CC(C)c1ccc(NC(=S)NC2CC3C=CC2C3)cc1` (centres undefined): the Potency is 2820 nM (active).
Turning to `O=C(CSc1n[nH]c(-c2cccs2)n1)N1CCCCC1`, the Potency entry is “inactive”.
With `Cc1ccc(-c2nc3c(cnn3-c3ccccc3)c(=O)o2)cc1`, the Potency entry was “inactive”.
With `CCCC[C@]12Cc3cc(OC)c(OC)cc3C(O1)C1=C(CC3(CCCCC3)OC1=O)O2`, the activation, negative = inhibition was -3.75% [at 1.84 µM].
`NS(=O)(=O)c1ccc2nc(NC(=O)CS(=O)(=O)c3ccc(F)cc3)sc2c1`: the Potency entry was “inactive”.
`CC(OC(=O)/C=C/c1ccccc1)C(=O)NC1CCCCC1C` (centres undefined): the Potency entry was “inactive”.
The same measure, in the same setting: in the case of `COC(=O)c1cc2c(ccn2C)n1C` it was “inactive”; in that of `COc1ccc(CNC(=O)COC(=O)c2c(C)nn(-c3ccccc3)c2C)cc1OC`, “inactive”.
Regarding `CCOCc1c(C(=O)N2CCN(Cc3ccc(Br)s3)CC2)oc2ccccc12`, the Potency result was “inactive”.
Turning to `CCc1ccc(OCC(=O)OCC(=O)c2c(N)n(C)c(=O)n(C)c2=O)cc1`, the Potency entry was “inactive”.
`CN(CCOc1ccccc1)C(=O)c1cc(COc2c(F)cccc2F)on1`: the Potency entry was “inactive”.
In the case of `COC(=O)c1cn(CC(=O)NCc2cccs2)c2ccccc12`, the Potency was 3550 nM (active).
For `COc1ccc(C(=O)N2CCN(c3ccc(C(C)=O)cc3F)CC2)cc1S(=O)(=O)NC1CC1`, the Potency entry was “inactive”.
For `Cc1c(NS(=O)(=O)c2cc(C(=O)NCCc3ccc(F)cc3)cc(Cl)c2Cl)c(=O)n(-c2ccccc2)n1C`, the Potency entry was “inactive”.
As to `O=C(OCc1ccc(Br)cc1)c1cccc(-c2nnc(-c3ccccc3)o2)c1`, the Potency was 3550 nM (active).
Take `COc1ccc(S(=O)(=O)N2CCOCC2)cc1NC(=O)Cc1coc2cc(C)ccc12`: the Potency entry is “inactive”.
For the compound `c1ccc(-n2cccc2)c(N2CCCCC2)c1`, the Potency result is “inactive”.
The same measure, in the same setting: the entry for `S=C(NCc1ccc(Cl)cc1)NC1CCCCC1` is “inactive”.
On to `O=c1c2ccccc2nc2n1C(CSc1ccc(Cl)cc1)CN2` (centres undefined), for which the Potency entry is “inactive”.
As for `CN(Cc1cnccn1)C(=O)c1cc(COc2cccc(C(F)(F)F)c2)on1`, the Potency result was “inactive”.
Consider `CCOC(=O)CSc1nnc(-c2ccc([N+](=O)[O-])cc2)o1`, for which the Potency entry was “inactive”.
Still for that read-out and setting: the entry for `COc1ccccc1-n1c(-c2cc(-c3ccco3)[nH]n2)n[nH]c1=S` is “inactive”; for `CC(OC(=O)c1cc2ccccc2o1)C(=O)Nc1ccc(N2CCOCC2)cc1` (centres undefined) it is “inactive”; for `Cc1ccc(C(=O)Cc2nnc(C)s2)cc1` it is 2820 nM (active).
As for `C/C=C\C=C\C(=O)N1CC2(CC(c3cccc(NC(=O)/C(C)=C\C)c3)=NO2)C[C@H]1C(N)=O` (some centres undefined), the Potency entry was “inactive”.
For the compound `COc1ccc2cc(C(=O)O)n(CC(=O)c3ccccc3)c2c1`, the Potency result was “inactive”.
For the compound `Cc1ccc2c(N)c(C(=O)c3ccccc3)sc2n1`, the Potency was 3160 nM (active).
In the case of `CC1CN(C(=S)SCC(=O)c2ccccc2)CC(C)O1` (centres undefined), the Potency result was “inactive”.
For the compound `Cc1cc2oc(C(=O)Nc3c(C)n(C)n(-c4ccccc4)c3=O)c(C)c2cc1Cl`, the Potency result was “inactive”.
For the compound `O=C(NCC1CCCO1)c1cc2c(s1)CCCC2` (centres undefined), the Potency is 2510 nM (active).
In the case of `Cc1nn(C)c(Cl)c1CN1CCC(n2nccc2NC(=O)C2CCCC2)CC1`, the Potency entry is “inactive”.
Take `CCCCOc1ccc(-c2nnc(-c3ccco3)o2)cc1`: the Potency was 1410 nM (active).
Same read-out and setting: in the case of `COc1ccc(CNC(=O)CNC(=O)c2sc3ccccc3c2Cl)cc1OC` it was “inactive”; in that of `Cc1cc(C)nc(Nc2n[nH]c(-c3ccccc3N)n2)n1`, 501 nM (active); in that of `COc1ccc(/C=N/Nc2ccccc2C(=O)O)cc1`, 89.1 nM (active).
For `O=C(Nc1cc(C(F)(F)F)ccc1Cl)C(=O)N1CCCCC1`, the Potency result is “inactive”.
Consider `N#CCC(=O)Nc1ccc(C(=O)OCC(=O)Nc2sc3c(c2C#N)CCCC3)cc1`, for which the Potency entry is “inactive”.
On the same count and under the same terms, the entry for `CCOc1ncccc1C(=O)OCC(=O)c1c[nH]c2ccccc12` is “inactive”; for `CCN(CC)S(=O)(=O)c1ccc2[nH]c(=O)cc(C(=O)N(C)C3CCS(=O)(=O)C3)c2c1` (centres undefined) it is “inactive”; for `CCOC(OCC)c1ccc(/C=C\c2nccc(N)n2)cc1` it is 1780 nM (active).
On to `N#CC1(NC(=O)COC(=O)CCN=C2NS(=O)(=O)c3ccccc32)CCCCC1`, for which the Potency entry is “inactive”.
Consider `Cc1ccc(S(=O)(=O)CCC(=O)OCC(=O)NCCc2ccc(S(N)(=O)=O)cc2)cc1`, for which the Potency result is “inactive”.
The same measure, in the same setting: the figure for `COc1cccc(C(=O)Nc2ccc(N3CCCC3)cc2)c1` is 1120 nM (active).
For the compound `Cc1ccc(NC(=O)c2c(NC(=O)CCC(=O)O)sc3c2CCCCC3)cc1`, the Potency entry is “inactive”.
Take `O=C(OC1CCCCC1=O)c1cccc(S(=O)(=O)NCc2ccccc2)c1` (centres undefined): the Potency entry is “inactive”.
In the case of `CN(C)c1nc(-c2cccnc2)nc(-c2ccc(Cl)cc2)c1C#N`, the Potency result was “inactive”.
For `O=C(Nc1nnc(C2CC2)s1)c1cc(Cl)sc1Cl`, the Potency result was “inactive”.
The same measure, in the same setting: the entry for `CCOc1ccc(S(=O)(=O)N2CCC(C(=O)NCC(=O)Nc3cccc(Cl)c3C)CC2)cc1` is “inactive”.
On the same count and under the same terms, the entry for `C=CCn1c(=O)c(C(=O)Nc2ncccc2O)c(O)c2ccccc21` is “inactive”.
With `COC(=O)c1ccc(NC(=O)CSc2nncn2-c2cccnc2)cc1`, the Potency result was “inactive”.
For the compound `Cc1ccnc(NC(=O)CCCOc2ccccc2)c1`, the Potency entry is “inactive”.
`O=C(O)c1cc(S(=O)(=O)Nc2ccc3cn[nH]c3c2)ccc1Br`: the Potency entry is “inactive”.
Turning to `O=S(=O)(Nc1ccc2nc(N3CCOCC3)sc2c1)c1ccccc1`, the Potency was 2820 nM (active).
Still for that read-out and setting: the entry for `COc1ccc(NC(=S)N2CCCC(CO)C2)c(OC)c1` (centres undefined) is “inactive”; for `CS(=O)(=O)c1ccc2nc(NC(=O)c3ccc(Cl)nc3)sc2c1` it is “inactive”.
Take `CCCCCCCC(=O)OC(CN1CCCCCC1)CN1CCCC1=O` (centres undefined): the Potency result was “inactive”.
For the compound `CN(C)C(CNC(=O)c1ccc(OCc2cn3ccccc3n2)cc1)c1ccco1` (centres undefined), the Potency result is “inactive”.
Consider `Cc1ccc(N/C=C/C(=O)c2ccccc2)cc1C`, for which the Potency is 562 nM (active).
For the compound `COc1ccc(-n2ncc3c(N4CCCc5ccccc54)ncnc32)cc1`, the Potency was 794 nM (active).
For `O=S(=O)(NCCc1ccccn1)c1cc(Cl)cc(Cl)c1O`, the Potency entry is “inactive”.
With `Cc1ccc(CN2CC(C(=O)NNC(=O)Cn3ccc(C(F)(F)F)n3)CC2=O)cc1` (centres undefined), the Potency entry was “inactive”.
Regarding `O=C(Nc1ccc(Br)cn1)C1CCN(S(=O)(=O)c2cccs2)CC1`, the Potency result is “inactive”.
As to `CCOc1ccc2cc(C#N)c(SCC(=O)OC)nc2c1`, the Potency was 1580 nM (active).
As for `CC(C)C(=O)Nc1ccc2c(c1)oc1ccccc12`, the Potency was 891 nM (active).
Turning to `Cc1ccc(-c2noc(C3CCCN(C(=O)c4cccc(Cl)c4)C3)n2)o1` (centres undefined), the Potency is 3550 nM (active).
For `C(=N/Nc1cc(N2CCOCC2)nc(N2CCOCC2)n1)/c1ccccc1`, the Potency result was “inactive”.
For the compound `COC(=O)CSc1nc(C)c2ccc(OC)cc2n1`, the Potency entry is “inactive”.
Take `COc1cccc(-c2cc(C(=O)N3CCN(c4ccccc4OC)CC3)no2)c1`: the Potency entry is “inactive”.
For `CCC(=O)Nc1ccc(C(=O)Nc2cc(C)on2)cc1`, the Potency result was “inactive”.
Consider `CSCCC(NC(=O)c1ccccc1)C(=O)N1CCCCCCC1` (centres undefined), for which the Potency result is “inactive”.
`COC(=O)c1ccc(NC(=O)c2ccco2)cc1`: the Potency is 2820 nM (active).
In the case of `O=C(NCc1ccco1)c1cccn2c(=O)c3c4c(sc3nc12)CCCC4`, the Potency entry was “inactive”.
For `O=C(N/N=C/c1cccc(Br)c1)c1ccc(N2CCCC2=O)cc1`, the Potency result is “inactive”.
For `O=C(NCc1ccncc1)c1cccc(NS(=O)(=O)c2ccc(F)c(F)c2)c1`, the Potency entry is “inactive”.
For the compound `O=c1c2ccccc2ncn1/N=C/c1ccccc1`, the Potency is 447 nM (active).
In the case of `CC(OC(=O)c1ccccc1NCCO)C(=O)Nc1ccnn1C(C)C` (centres undefined), the Potency entry is “inactive”.
As to `CC(Sc1nnc(-c2cccs2)n1C1CC1)C(=O)NCC1CCCO1` (centres undefined), the Potency result is “inactive”.

The values above are taken from PubChem BioAssay AID485297 (National Center for Advancing Translational Sciences (NCATS), 2010).
